Here are results for 35 compounds from the supplement of paper PMC12297408.

For this assay, the system named is Plasmodium falciparum NF54/iGP1_RE9H ulg8 stage V gametocytes. As to the kind of experiment: gametocyte viability (luciferase signal relative to DMSO control) (% of DMSO control); higher = less gametocytocidal activity, active = 50 or less. As to conditions: exposure time: 72 h. On the procedure: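 Synchronous P. falciparum NF54/iGP1_RE9H ulg8 mature stage V gametocytes (day 12) were exposed to Cayman Epigenetics Screening Library compounds at 10 µM or 1 µM for 72 h at 37 °C. Viability was read as RE9H luciferase bioluminescence, normalised to DMSO plate controls (100%); 50 µM methylene blue was the positive control.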

Where a name gives a salt, the structure may show the parent alone. Values without a mark were called inactive.

As for `CN(C)Cc1ccc(S(=O)(=O)n2ccc(/C=C/C(=O)NO)c2)cc1` [Resminostat (hydrochloride)], the gametocyte viability by setting is: (concentration: 1 µM) 94.8; (concentration: 10 µM) 77.8.
On the same counts, the results for `CN1CCC(=C2c3ccccc3C=Cc3ccccc32)CC1` [Cyproheptadine (hydrochloride hydrate)] are 88.2 and 86.6.
On the same counts, the results for `O=C(CCCCCCC(=O)Nc1ccc(I)cc1)NO` [4-iodo-SAHA] are 88.3 and 67.2.
In the same order, the values of `O=C(NCC(=O)N1CCCC1)Nc1ccc2cnccc2c1` are 91.7 and 93.4.
Turning to `CCN(c1cc(-c2ccc(CN3CCOCC3)cc2)cc(C(=O)NCc2c(C)cc(C)[nH]c2=O)c1C)C1CCOCC1`, the gametocyte viability was 95.1 (concentration: 1 µM) and 93 (concentration: 10 µM).
As to `CCCCNNC(=O)c1ccc(Br)cc1`, the gametocyte viability is, setting by setting: (concentration: 1 µM) 84; (concentration: 10 µM) 56.1.
In the same order, the values of `CCCCCOc1ccc(/C=C\c2cccc(O)c2C(=O)O)cc1` are 87.3 and 88.4.
In the same order, the values of `CCCCCCCCCCCCCCCc1cccc(O)c1C(=O)O` [Anacardic Acid] are 84.7 and 82.9.
On the same counts, the results for `Cn1cc(CCn2cnc(-c3cnn(C)c3)c2-c2ccc(C#N)cc2)cn1` are 91.3 and 89.1.
On to `O=C(Cc1ccccc1)Nc1ccc2oc(-c3ccc(Cl)cc3Cl)nc2c1`, for which the gametocyte viability (concentration: 1 µM) was 80.3 and the gametocyte viability (concentration: 10 µM) was 51.9.
On the same counts, the results for `Nc1ccccc1NC(=O)c1ccc(CNC(=O)OCc2cccnc2)cc1` are 83.8 and 88.
In the same order, the values of `Cn1c(=O)cc(C(=O)Nc2ccc3c(c2)OCCO3)c2ccccc21` are 82.8 and 86.7.
As for `COc1ccccc1C(=O)Nc1cc2c(cc1N1CCNC[C@H]1C)n(C)c(=O)n2C`, the gametocyte viability reads like this: (concentration: 1 µM) 88.2; (concentration: 10 µM) 93.7.
In the same order, the values of `O=C(/C=C/c1cccc(C(=O)NO)c1)NO` are 89.2 and 75.4.
On the same counts, the results for `CCC(=O)N1CCOc2c(cc(-c3ccc(OC)c(OC)c3)cc2OC[C@H]2CCCN(C)C2)C1` [I-CBP112 (hydrochloride)] are 84.5 and 86.9.
Take `Nc1nccc2c1ncn2C1C=C(CO)C(O)C1O` (stereo not given) [3-Deazaneplanocin A]: the gametocyte viability runs as follows: (concentration: 1 µM) 88.8; (concentration: 10 µM) 88.1.
In the same order, the values of `COc1ccc(S(=O)(=O)ON=C2C=C(C)C(=O)C(C)=C2)cc1` are 87.3 and 43.2 (active).
For `CC(=O)OCC1OC(n2cnc(N)nc2=O)C(OC(C)=O)C1OC(C)=O` (stereo not given) [2',3',5'-triacetyl-5-Azacytidine], the gametocyte viability by setting is: (concentration: 1 µM) 87.3; (concentration: 10 µM) 85.8.
For the compound `CCCCOc1ccc(CC(=O)NO)cc1` [Bufexamac], the gametocyte viability (concentration: 1 µM) was 85 and the gametocyte viability (concentration: 10 µM) was 94.8.
Take `COc1cc(OC)c2c(=O)[nH]c(-c3cc(C)c(OCCO)c(C)c3)nc2c1`: the gametocyte viability reads like this: (concentration: 1 µM) 94.1; (concentration: 10 µM) 92.5.
In the same order, the values of `C#Cc1cccc(Nc2ncnc3cc(OC)c(OCCCCCCC(=O)NO)cc23)c1` are 58.7 and 56.7.
For `COc1cc(-c2cn(C)c(=O)c3cnccc23)c(OC)cc1CN(C)C`, the gametocyte viability reads like this: (concentration: 1 µM) 86.9; (concentration: 10 µM) 85.8.
In the same order, the values of `O=C(Nc1cccc(Br)c1)c1cccc(S(=O)(=O)N2CCCCCC2)c1` are 85.8 and 69.8.
`CN1CCN(c2ccc(-c3cccc(CN4CCOCC4)c3)cc2NC(=O)c2c[nH]c(=O)cc2C(F)(F)F)CC1`: the gametocyte viability by setting is: (concentration: 1 µM) 89.4; (concentration: 10 µM) 94.1.
In the same order, the values of `Nc1ccccc1NC(=O)c1ccc(CNc2nccc(-c3cccnc3)n2)cc1` [Mocetinostat] are 89.7 and 88.2.
In the same order, the values of `O=C1C(=Cc2cccnc2)C(=O)c2ccccc21` are 79.2 and 80.2.
On the same counts, the results for `COC(=O)c1ccc2c(c1)nc(NC(=O)c1ccccc1)n2CCCc1ccccc1` are 86.9 and 54.7.
As for `O=C(NC[C@H](O)CN1CCc2ccccc2C1)c1cc(NC2COC2)ncn1`, the gametocyte viability was 90 (concentration: 1 µM) and 89.1 (concentration: 10 µM).
Regarding `Cc1[nH]c2ccccc2c1CCNCc1ccc(/C=C/C(=O)NO)cc1` [Panobinostat], the gametocyte viability by setting is: (concentration: 1 µM) 60.2; (concentration: 10 µM) 61.4.
On the same counts, the results for `CCn1c2ccccc2c2cc(CNCc3ccccc3OC)ccc21` [HLCL-61 (hydrochloride)] are 85 and 94.
In the same order, the values of `NC(=O)[C@H](CCCN=C(N)CF)NC(=O)c1ccccc1` [F-Amidine (trifluoroacetate salt)] are 103 and 95.9.
In the same order, the values of `CC(=O)SCC(=O)c1ccc(NS(=O)(=O)c2ccc(OCCCN(C)C)cc2)nc1` are 83.8 and 85.4.
For the compound `CN(C)c1ccc(C(=O)NCCCCCCC(=O)NO)cc1`, the gametocyte viability was 83.7 (concentration: 1 µM) and 50.5 (concentration: 10 µM).
Regarding `COc1cc2c(NC3CCN(C(C)C)CC3)nc(C3CCCCC3)nc2cc1OCCCN1CCCC1`, the gametocyte viability was 77.7 (concentration: 1 µM) and 15.4 (active) (concentration: 10 µM).
Regarding `COc1cc2c(cc1-c1c(C)noc1C)ncc1[nH]c(=O)n([C@H](C)c3ccccn3)c12`, the gametocyte viability is 91.5 (concentration: 1 µM) and 97.8 (concentration: 10 µM).
